Out of some 290,000 compounds screened, about 4,200 (1.4%) were called active.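 The calls were made as follows: active = binding response more than 3 SD above or below the average of its plate-row segment, actives on both sides; inconclusive = wells at one plate position flagged as instrument error; inactive = the rest.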 The entries come from a sample that favours actives as a whole.
What follows are compounds tested against Mitogen-activated protein kinase kinase kinase 3 (Homo sapiens) (UniProt Q99759) (assay: modulators of MEKK3-MEK5 PB1 binding, primary screen, biochemical, wildtype MEKK3, multiplex bead flow cytometry, Alexa488-MEK5 (AID 1529;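 also: Alexa488 bead fluorescence after subtracting the streptavidin-only scavenger bead signal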)). Details: bead-based flow cytometry, Alexa488-MEK5 binding to MEKK3; at 10 µM; actives lie on both sides; 0 = blocked by unlabeled MEK5, 100 = vehicle.
Chain of Mitogen-activated protein kinase kinase kinase 3 (Homo sapiens) (Q99759 whole entry, looked up): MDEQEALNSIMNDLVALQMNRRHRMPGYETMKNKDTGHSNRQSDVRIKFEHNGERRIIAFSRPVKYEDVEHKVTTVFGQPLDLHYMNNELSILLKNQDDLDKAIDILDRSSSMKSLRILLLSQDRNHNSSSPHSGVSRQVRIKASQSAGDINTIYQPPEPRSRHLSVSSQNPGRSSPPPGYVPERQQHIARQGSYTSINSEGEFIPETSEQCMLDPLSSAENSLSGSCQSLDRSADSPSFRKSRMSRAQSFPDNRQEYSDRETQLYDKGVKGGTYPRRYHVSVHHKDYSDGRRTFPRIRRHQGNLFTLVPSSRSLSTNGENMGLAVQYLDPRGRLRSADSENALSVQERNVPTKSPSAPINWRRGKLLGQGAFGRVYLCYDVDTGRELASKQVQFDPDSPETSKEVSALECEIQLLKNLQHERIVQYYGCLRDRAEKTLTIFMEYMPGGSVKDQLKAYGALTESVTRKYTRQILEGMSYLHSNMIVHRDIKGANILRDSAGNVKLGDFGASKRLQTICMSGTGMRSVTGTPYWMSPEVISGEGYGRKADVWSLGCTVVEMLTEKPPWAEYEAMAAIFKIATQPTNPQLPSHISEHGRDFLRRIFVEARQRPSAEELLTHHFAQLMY

Binding response (% of control), inactive:
O=C(O)CSc1nnc(-c2ccc3c(c2)OCO3)n1-c1ccccc1 103%, CC(=O)Nc1ccc(S(=O)(=O)N(C)c2nc3ccccc3nc2Cl)cc1 103%, COCCNC(=O)c1ccccc1NS(=O)(=O)c1ccc(C)c([N+](=O)[O-])c1 101%, O=C(NC1CCCCCC1)c1cccnc1Sc1ccc(Cl)cc1 91%, COc1ccc(Cl)cc1NC(=O)CNc1ccccc1F 104%, COC(=O)c1c(NC(=O)c2ccccc2F)sc2c1C(C(=O)OC)CC2 (configuration not stated) 98%, Cc1[nH]c2ccccc2c1C(=O)COC(=O)c1c(-c2ccccc2)noc1C 108%, Cc1ccc(-c2ccc(/C=C(\C#N)C(N)=S)o2)c([N+](=O)[O-])c1 100%, CC(=O)N1CCN(CC(C)(C)NS(=O)(=O)c2ccc(C)cc2)CC1 102%, COC(=O)c1ccc(C(=O)OC)c(NC(=S)N2CCN(c3ccc(F)cc3)CC2)c1 97%, Cc1nnc(SCC(=O)Nc2ccc(S(=O)(=O)Nc3ccc(Cl)nn3)cc2)s1 99%, COC(=O)C1(CCSC)NC(c2ccc(OC)cc2OC)C2C(=O)N(c3cccc(C(C)=O)c3)C(=O)C21 (configuration not stated) 101%, Cn1cccc1/C=N/NC(=O)CNc1cccc2ccccc12 103%, CC(=O)N(c1ccc2oc(=O)sc2c1)S(=O)(=O)c1ccc(C)cc1 103%, COc1ccc(Cl)cc1NC(=O)CCS(=O)(=O)c1cc2c(cc1C)NC(=O)CO2 104%, COc1ccc2nc(Nc3nc(-c4ccncc4)cs3)sc2c1 104%, CC(=O)c1cccc(NC(=S)N2CCN(S(C)(=O)=O)CC2)c1 102%, COC(=O)c1cc(NC(=O)c2ccco2)ccc1N1CCOCC1 95%, COc1ccc(C(=O)Cc2cnn(-c3ccccc3)c2)c(O)c1 101%, Brc1ccccc1C1N=C(c2ccccc2)NO1 (configuration not stated) 103%, CC(=O)N(C)c1ccc(NC(=O)Nc2cccc3ccccc23)cc1 103%, Cc1ccc(CSc2nsc(C)c2C#N)cc1 103%, COc1cccc(CNC(=O)CCC2CCCN(C(=O)c3ccc(F)c(Cl)c3)C2)c1 (configuration not stated) 99%, Cn1c(=O)c2sccc2n(Cc2ccc(Br)cc2)c1=O 101%, COc1cc(C2C(C(=O)Nc3ccc(F)cc3)=C(C)Nc3nc(CCCO)nn32)cc(OC)c1OC (configuration not stated) 104%, COC(=O)C1=CN(Cc2ccc(OC)cc2)C=C(C(=O)OC)C1c1ccc(O)c(OC)c1 104%, CCCN1CCn2c3c(c4cc(Br)ccc42)CCCC31 (configuration not stated) 96%, CCN1C(=O)N[C@@H](CCc2ccccc2)C(C(=O)OC)=C1C 101%, CC(C)(C)n1nc(Cc2cccc3ccccc23)c(C#N)c1N 101%, Cc1ccc(NC(=O)C2CCN(S(=O)(=O)c3ccc4c(c3)NC(=O)CO4)CC2)cc1C 106%, O=C(CSc1nccc(=O)[nH]1)Nc1ccc(N2CCOCC2)c(Cl)c1 99%, CCOC(=O)N1CCN(C(=O)c2cn(C)c3ccc(S(=O)(=O)N(CC)CC)cc3c2=O)CC1 98%, COc1ccc(CNC(=O)C2(CC3CC(c4ccccc4)=NO3)CCN(C(=O)c3cccc(O)c3)CC2)cc1 (configuration not stated) 99%, COc1ccccc1CCNS(=O)(=O)c1cn(C)nc1C 104%, O=C(CCN1CCN(C/C=C/c2ccccc2)CC1)Nc1ccccc1Cl 104%, COc1ccc(C(=O)NCc2nnc(SCCOc3ccccc3)n2C)cc1 102%, C=CCOC(=O)C1=C[C@H](c2ccc(Br)cc2)C[C@H](OCCCCO)O1 99%, COc1ccc(C(=O)NNC(=S)NC(=O)c2ccccc2)cc1 101%, Cc1ccc(NC(=O)CSc2nn3c(=O)c(C)nnc3s2)cc1Cl 88%, COc1ccc(CCn2c(NCCCN3CCOCC3)nc3c2c(=O)[nH]c(=O)n3C)cc1 101%, O=C(CN1C(=O)CSC1=O)N1CCCC(Nc2ccc(F)cc2)C1 (configuration not stated) 102%, Cc1ccc(-n2c(SCC(=O)N3c4ccccc4Sc4ccccc43)nnc2-c2ccncc2)cc1 97%, COc1cccc(C(=O)OCc2cc(=O)oc3c(C)c(C)ccc23)c1OC 103%, NC(=O)COC(=O)c1ccc2c(c1)C(=O)N(Cc1ccco1)C2=O 99%, CC(C)(C)NC(=O)c1cc(NC(=O)c2ccco2)cc(NC(=O)c2ccco2)c1 101%, Cc1ccnc(NS(=O)(=O)c2ccc(NC(=O)c3oc4ccccc4c3C)cc2)n1 102%, O=C(Cc1ccccc1)Nc1cccc(NC(=O)c2ccccc2)c1 98%, Cc1ccccc1N1CCN(C2CCCN(C(=O)c3ocnc3C)C2)CC1 (configuration not stated) 106%, Cc1ccc(OCC(=O)Nc2ccc3oc(=O)ccc3c2)cc1C 102%, C=CCn1c(C2CC(=O)N(c3ccc(C)cc3)C2)nc2ccccc21 (configuration not stated) 96%, CC(=O)Cn1cnc2c(cnn2-c2ccccc2)c1=O 102%, COc1cc2c(C(=O)N(C)c3cc(Cl)ccc3OC)cn(C)c(=O)c2cc1OC 102%

Binding response (% of control), active:
COc1cccc(NC(=O)CN(C)C(=O)/C=C/c2cc(OC)ccc2OC)c1 151%, O=C(COC(=O)CNC(=O)c1ccco1)Nc1ccc(F)cc1 65% [inhibitor], COc1cc(CC(=O)N/N=C/c2ccccc2)c([N+](=O)[O-])cc1OC 134%, CC(=O)Nc1ccc(N2CCOCC2)c(C(=O)Nc2cccc(C)c2)c1 2% [inhibitor], Clc1ccc(-c2nnc(SCc3nc4ccccc4s3)o2)cc1 150%, Cc1cn(COC/C=C/c2ccccc2)c(=O)[nH]c1=O -2% [inhibitor], CSCC[C@H](NC(=O)CCCn1nnc2ccccc2c1=O)C(=O)O 137%, O=C(COC(=O)c1ccc(N2CCCC2=O)cc1)c1ccc(OC(F)F)cc1 1% [inhibitor], O=C(NCc1ccccc1Cl)NC(=O)c1csc([N+](=O)[O-])c1 0% [inhibitor], CCOc1ccc(C(c2c(C)[nH][nH]c2=O)c2c(C)[nH][nH]c2=O)cc1OCC 152%

Source: PubChem BioAssay AID1529 (NMMLSC, 2009)
